# Source: PubChem BioAssay AID488896 (Broad Institute, 2010)
# Among all 320,000 compounds or so, about 3,100 (0.97%) were called active. Only a selection was taken, and actives are over-represented in it overall. A number with no mark means an inactive call.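 Rule for the calls: active = mean replicate inhibition of at least 70% and a set share of replicates each scoring 70 or more; inconclusive = meets just one of the two criteria; inactive = fails both criteria.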
# Target: Scavenger receptor class B member 1 (Mus musculus) (UniProt Q61009)
# Experiment: inhibitors of SR-BI mediated HDL lipid uptake, primary screen, ldlA[mSR-BI] cells, fluorescence, single point (AID 488896);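 note: 0% = median of neutral control wells and 100% = median of positive control wells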
# Settings: ldlA[mSR-BI] CHO cells, DiI-HDL uptake fluorescence, 3 h; at 12.5 µM; hits give high values
# Sequence of Scavenger receptor class B member 1 (Mus musculus) (Q61009 whole entry, looked up): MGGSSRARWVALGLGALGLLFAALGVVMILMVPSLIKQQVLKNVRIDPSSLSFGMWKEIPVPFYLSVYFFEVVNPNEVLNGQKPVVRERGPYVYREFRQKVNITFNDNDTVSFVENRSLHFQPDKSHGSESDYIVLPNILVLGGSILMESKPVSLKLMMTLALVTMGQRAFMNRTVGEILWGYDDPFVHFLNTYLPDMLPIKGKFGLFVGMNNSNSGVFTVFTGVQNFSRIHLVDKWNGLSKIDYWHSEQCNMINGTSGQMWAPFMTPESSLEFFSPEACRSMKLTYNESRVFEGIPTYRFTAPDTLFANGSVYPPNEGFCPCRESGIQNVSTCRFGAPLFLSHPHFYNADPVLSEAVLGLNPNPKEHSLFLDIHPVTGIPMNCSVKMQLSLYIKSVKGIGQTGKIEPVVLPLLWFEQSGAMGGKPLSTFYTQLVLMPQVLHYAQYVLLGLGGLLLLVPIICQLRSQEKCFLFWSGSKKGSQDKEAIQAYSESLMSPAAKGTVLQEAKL
row,Compound,inhibition
1,COc1ccc(C(=O)NC(=S)Nc2ccccc2N2CCN(S(C)(=O)=O)CC2)cc1OC,74.4% (active)
2,CNc1nc(=O)n(C2CCCO2)cc1C (stereo not given),0.704%
3,O=C(Cc1cc(=O)[nH][nH]1)N/N=C/c1ccccc1[N+](=O)[O-],-19.1%
4,COc1ccc(Br)cc1C(=O)NC(=S)Nc1cc(-c2nc3ccccc3[nH]2)ccc1C,60.8%
5,CCN1C[C@@H]2[C@@H]3C(=O)N(Cc4ccccc4)C(=O)[C@@H]3[C@](C)(C1=O)N2C(=O)c1ccc(C(C)(C)C)cc1,-30.1%
6,CCCC(O)(c1ccccc1)C(c1ccccc1)c1ccccn1 (stereo not given),11.7%
7,Cc1ccc(Nc2c(O)nc[nH]c2=O)cc1C,4.84%
8,COc1cccc(CC(=NO)c2cccc(OC)c2)c1,2.96%
9,O=C(N/N=C/c1ccoc1)c1ccc(Cl)cc1Cl,-28.2%
10,C[C@H](O)[C@@H]1C(=O)N2CCc3ccc(N4CCOCC4)cc3[C@@H]2C[C@@H]1N(C)C(=O)C(C)(C)C,-2.83%
11,Cc1cc(C)cc(OCC(=O)Nc2ccc(N3CCOCC3)cc2N2CCOCC2)c1,45%
12,O=c1[nH]c(=S)[nH]c(O)c1/C=C1\C=Nc2ccccc21,-12.1%
13,CC(C)(C)OC(=O)N1CCC(C(=O)Nc2cccc(C(=O)NCCc3ccccc3)c2)CC1,52.6%
14,O=C(Oc1ccccc1Cl)c1ccc(N2CCOCC2)c([N+](=O)[O-])c1,1.4%
15,Nc1ccc2[nH]c(=S)sc2c1,5.71%
16,COc1ccc2nc(NC(=O)c3ccc(Br)s3)sc2c1,55.7%
17,Cc1ccc(C(=O)O)cc1NC(=O)c1ccc(Cn2nc(C)c(Cl)c2C)o1,4.04%
18,CN(C(=O)c1cccc(NC(=O)Cc2ccc(NC(=O)C3CCN(C(=O)C4CCCCC4)CC3)cc2)c1)C1CCC1,28.2%
19,CC1=CC(C)(C)N(C(=O)CSc2nnc(-c3ccccc3)o2)c2ccc(C)cc21,73.5% (active)
20,COc1ccc(-c2nc3c(s2)CCc2onc(-c4ccc(Br)cc4)c2-3)cc1,58.7%

row,Compound,inhibition
1,O=C(CNC(=O)c1cc(S(=O)(=O)N2CCOCC2)ccc1N1CCCC1)Nc1ccc(F)c(F)c1,12.1%
2,O=C(N/N=C/c1ccccc1O)C1CCCC1,4.81%
3,CCCN(CC(=O)Nc1ccccc1C)C(=O)c1ccc(OCC(=O)N2CCOCC2)c(OCC)c1,13.8%
4,CCC(=O)Nc1ccc(C(=O)N2CCN(C(=O)c3ccco3)CC2)cc1,-9.2%
5,CCOc1ccc(NC(=O)CN2CCN(CC(=O)Nc3ccc(OC)cc3)CC2)cc1,77.8% (active)
6,CCCCC(=O)Nc1ccccc1N1CCN(c2ccc(F)cc2)CC1,34%
7,O=C(Nc1ccc(C(F)(F)F)cc1)c1cccc(-n2cnnn2)c1,9.16%
8,COc1ccc2c(c1)c(=Cc1ccc(N(C)C)cc1)c1cc(-c3ccccc3)[n+](C)n12,-63.4%
9,CC(=O)c1ccc(N=C2SCCCN2C(=O)C2CCCCC2)cc1,78.7% (active)
10,COc1ccc(/C=C2/C(=O)N(c3ccccc3)N=C2C)c(OC)c1,30.7%
11,C(=N\Nc1ccc2ccccc2n1)/c1ccc2c(c1)OCO2,7.43%
12,Oc1cccc(CCc2ccccn2)c1,-0.288%
13,Cc1cccc(-c2nc(Nc3ccc(O)cc3)c3ccccc3n2)c1,74.9% (active)
14,Cc1cccc(NC(=O)c2cc([N+](=O)[O-])ccc2N2CCN(C)CC2)c1,13.3%
15,Cc1ccc(C)c(OCC(=O)N2CCN(C(=O)c3ccco3)CC2)c1,-10.6%
16,CCC1(C)COC(c2ccc(OC)c(OC)c2)OC1 (stereo not given),-11.4%
17,NNc1cccc(C=Cc2ccccc2)cc1=O,16.6%
18,Nc1nonc1-n1nnc(C(=O)N/N=C/c2cc(Br)ccc2O)c1CSC1=NCCS1,104% (active)
19,CC1C(C)N(C(=O)CCl)c2ccccc2N1C(=O)CCl (stereo not given),-12%
20,CC(=O)c1ccc(NC(=O)Nc2ccc([N+](=O)[O-])cc2C)cc1,26.8%

row,Compound,inhibition
1,CCN(CC)CCCC(C)n1c2nc(=O)[nH]c(=O)c-2nc2cc(Cl)ccc21 (stereo not given),9.9%
2,COc1ccc2cc(C(=O)NCC3CCCO3)[nH]c2c1 (stereo not given),-25.3%
3,CCC1([N+](=O)[O-])COC(c2ccc(C(C)C)cc2)OC1 (stereo not given),-13.9%
4,O=C(Nc1cccc(S(=O)(=O)Nc2ccc(Cl)cc2)c1)c1ccc2c(c1)OCCO2,70.2% (active)
5,Cc1ccccc1OCC(=O)Nc1ccc(N2CCN(C(=O)C(C)C)CC2)c(Cl)c1,72% (active)
6,CCOC(=O)/C(=C\c1ccc([N+](=O)[O-])cc1)C(=O)c1cc(C(C)=O)c(Nc2ccccc2)s1,80.9% (active)
7,O=C(CC1SC(N2CCOCC2)=NC1=O)Nc1ccccc1F (stereo not given),-4.16%
8,CN(C(=O)c1ccc(NC(=O)Cc2cccc(NC(=O)C3CCN(C(=O)c4ccccc4)CC3)c2)cc1)C1CC1,15%
9,O=C(NCc1ccccc1)c1cccc(NC(=O)C2CCCCC2)c1,0.488%
10,CSCCC(NS(=O)(=O)c1ccc(C)cc1)C(=O)N(C)CC(=O)Nc1ccccc1Br (stereo not given),16.3%
11,Cc1cc(OCCCC(=O)Nc2cc(S(=O)(=O)N3CCOCC3)ccc2N2CCOCC2)ccc1Cl,17.2%
12,CCN1C[C@@H]2[C@@H]3C(=O)N(C)C(=O)[C@@H]3[C@](C)(C1=O)N2C(=O)c1ccccc1,27.8%
13,O=C(Nc1ccccc1Cl)c1ccccc1S(=O)(=O)c1ccccc1[N+](=O)[O-],4.02%
14,Cc1ccc(NS(=O)(=O)c2ccc(C)c(NC(=O)COc3ccc4ccccc4c3)c2)c(C)c1,78.5% (active)
15,CC1CCCC(NC(=O)c2cc(S(=O)(=O)N3CCCCC3)ccc2Cl)C1C (stereo not given),11.2%
16,O=C(CC1Sc2ccccc2NC1=O)NNc1ccc(Cl)c(Cl)c1 (stereo not given),45.6%
17,O=C(COC(=O)c1cc(S(=O)(=O)N2CCCCC2)ccc1Cl)NCc1ccco1,17.2%
18,CCc1nnc(NC(=O)c2cc(S(=O)(=O)N3CCN(CC)CC3)ccc2Cl)s1,-25.4%
19,COc1ccc(-n2c(SCC(=O)NCc3cccs3)nnc2-c2ccoc2C)cc1,-3.66%
20,CN(C(=O)COc1ccccc1)c1nnc(-c2ccncc2)s1,70.2% (active)
